This is a sample that favours compounds with a hit; in the whole collection about 6.6% have one here.
KB-V1 MDR tox – qHTS assay for MDR1-selective chemotherapeutics: Primary screen using the drug-selected MDR subline cells KB-V1. KB-V1 MDR cells viability, CellTiter-Glo, 72 h. Potency, µM (series often up to 46.1 µM), most hits filed as cytotoxic. actives 3.4% (n = 400,000). AID 1347076, 2019; further: on the % scale 0 is the no-effect control and ±100 the full control effect; nearly all actives have a fitted effect of over 60% in size
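Drug-selected KB-V1 cells, grown in DMEM lacking phenol red with 10% FBS, receive compound titrations; after three days at 37 degrees C, surviving cell ATP is quantified by CellTiter-Glo luminescence and responses normalized and curve-fitted.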
MCF10A rerep – A quantitative high throughput screen for small molecules that induce DNA re-replication in MCF 10a normal breast cells; actives 2.9% (n = 350,000); AID 624296, 2012; Potency, µM (highest dose often 46.1 µM), for inactives: at the top dose activity, positive = re-replication, hits mostly activators; MCF 10A DNA re-replication, Hoechst nuclear intensity, 48 h; further: % of control where 0% means no effect; nearly all actives have a fitted effect of over 50% in size
KB-3-1 cytotox – qHTS assay for MDR1-selective chemotherapeutics: Primary screen using the parental adenocarcinoma cell KB-3-1; KB-3-1 viability, CellTiter-Glo ATP luminescence, 72 h; Potency, µM (series often up to 46.1 µM), usual class: cytotoxic; actives 1.4% (n = 400,000); further: on the % scale 0 is the no-effect control and ±100 the full control effect; nearly all actives have a fitted effect of over 60% in size
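Parental KB-3-1 viability, qHTS format: 72 h compound exposure, 37 °C; CellTiter-Glo; media-only wells and DMSO plates as controls; concentration-effect fits on corrected data.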
RGS4 inh – Inhibitors of Regulator of G Protein Signaling (RGS) 4: qHTS | Potency, µM (highest dose often 114 µM), for inactives: at the top dose activity change, negative = inhibition, actives largely listed as inhibitors | actives 0.039% (n = 390,000) | Transcreener GDP fluorescence polarization, RGS4-accelerated GTP hydrolysis; further: on the % scale 0 is the no-effect control and ±100 the full control effect; nearly all actives have a fitted effect of over 75% in size
Target sequence (P49798 whole entry, looked up): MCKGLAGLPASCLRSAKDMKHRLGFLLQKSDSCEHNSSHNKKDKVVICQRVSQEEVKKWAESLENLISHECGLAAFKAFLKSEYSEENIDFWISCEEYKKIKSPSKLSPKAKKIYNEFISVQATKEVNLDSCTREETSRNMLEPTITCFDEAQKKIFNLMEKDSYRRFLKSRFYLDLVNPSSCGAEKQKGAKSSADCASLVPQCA
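MLSMR compounds (23 nl, pin-transferred) preincubated 10 min at room temperature with a 500nM (2x) first reagent, then RGS4 at 900nM (2x) plus Transcreener GDP mix added; fluorescence polarization (620/688 nm) read before and after 90 min at 30 °C.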
SW480 rereplic – A quantitative high throughput screen for small molecules that induce DNA re-replication in SW480 colon adenocarcinoma cells; SW480 DNA re-replication, Hoechst DNA content imaging, 48 h; Potency, µM (titrated, usually from 46.1 µM), inactives show at the highest dose re-replication activation, most hits filed as activators; actives 1.8% (n = 340,000); further: % of control where 0% means no effect; nearly all actives have a fitted effect of over 55% in size
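Readout is total intensity of Hoechst-stained nuclei, excited at 405 nm and collected at 500-530 nm. Compound treatment lasted 48 hr at 37 C in 5% CO2 before staining.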
TSG101-PTAP inh – qHTS Assay for Iinhibitors of HIV-1 Budding by Blocking the Interaction of PTAP/TSG101. Potency, µM (doses to about 115 µM), for the others: at the highest dose activity change, negative = inhibition, actives largely listed as inhibitors. AID 493005, 2010. 340,000 tested, under 10 active. Tumor susceptibility gene 101 protein (Homo sapiens), Q99816. Fluorescence polarization, FITC-PTAP peptide / Tsg101 binding; active means well fitted inhibition curve with a large enough effect in the main read-out, with a control signal flat, not every such curve was filed as active; inconclusive means small, poorly fitted or top-dose-only effect, or effect the other way, or a change in a side signal; inactive means no such curve, though single readings can be large or run the other way; further: % of control where 0% means no effect
Target sequence (Q99816 whole entry, looked up): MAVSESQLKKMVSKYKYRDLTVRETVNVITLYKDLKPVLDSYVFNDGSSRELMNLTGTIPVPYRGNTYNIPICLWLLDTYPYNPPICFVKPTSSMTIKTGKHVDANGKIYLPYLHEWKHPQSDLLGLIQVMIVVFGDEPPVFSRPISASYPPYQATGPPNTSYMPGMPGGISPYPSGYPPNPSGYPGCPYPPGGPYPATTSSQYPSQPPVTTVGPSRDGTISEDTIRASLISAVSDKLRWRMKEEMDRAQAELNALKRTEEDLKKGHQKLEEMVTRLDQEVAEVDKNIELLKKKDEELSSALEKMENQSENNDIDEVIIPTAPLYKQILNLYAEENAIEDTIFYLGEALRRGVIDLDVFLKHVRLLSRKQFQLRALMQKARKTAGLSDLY
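FP read-out: FITC-PTAP peptide, 50 nM final, binding Tsg101 binding domain, 10 uM final; 20 min, r.t.; 10 mM HEPES pH 7.5, 0.15 M NaCl, 0.01% Tween 20, 3 mM EDTA, 0.1 mM TCEP.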
Numbers without * were called inactive; i = inactive; ? = inconclusive; · = not tested or not shown; ! = not confirmed by another sample; [ ] = dose if it differs, or a comment. Unless noted, the call rests on the fitted dose curve; in most records, active means well fitted curve in the direction sought with a large enough effect; inconclusive means small, poorly fitted or top-dose-only effect, or another doubt; inactive means no such curve, though single readings can be large; an effect the other way counts as inactive or inconclusive. Potency means the concentration at half of the fitted maximal effect.

SMILES | KB-V1 MDR tox | MCF10A rerep | KB-3-1 cytotox | RGS4 inh | SW480 rereplic | TSG101-PTAP inh
c1csc(-c2csc3ncnc(NCCCN4CCOCC4)c23)c1 | 3.26µM* | -0.1% | ? | -15.3% | -1.4% | -12.8%
Cc1ccc(S(=O)(=O)Oc2cccc(/C=N/n3cnnc3)c2)cc1 | 18.4µM* | ? | ? | 8.3% | ? | 0.6%
O=C(NCCN1CCCCC1)c1ccc(Cn2c(SCc3cccc(F)c3)nc3cccnc32)cc1 | ? | · | i | 11.3% | · | ·
Cc1ccc2c(c1)cc1c(=O)n(CC(=O)NCc3ccco3)nc(C)n12 | · | · | · | 7.6% | · | ·
CC1(C(=O)Nc2cccc(Oc3ccccc3)c2)Cc2c(-c3ccc4c(c3)OCO4)ccnc2O1 (configuration not stated) | 5.8µM* | · | 4.61µM* | · | · | ·
CCc1nnc(NC(=O)c2ccc(S(=O)(=O)N(C)Cc3ccccc3)cc2)o1 | 3.66µM* | -1.2% | ? | 44.1% | 2.59µM* | -8.6%
Cc1ccc(NC(=O)c2cc3c([nH]c2=O)CC(C)(C)CC3=O)cc1 | i | · | i | · | · | ·
O=C(Nc1cccc2c1C(=O)NC2=O)c1ccccc1[N+](=O)[O-] | i | 18.1% | i | 2.6%[11.4 µM] | 20.6µM* | -3.6%
CCC(C(=O)O)n1ccc2cc(S(=O)(=O)N3CCCCC3)ccc21 (configuration not stated) | ? | · | i | 2.2% | · | ·
Cc1cccc(-c2nnn3c2nc(NCc2ccccc2)c2ccccc23)c1 | i | · | i | -10.0% | · | ·
CCOc1ccccc1CNC(=O)c1ccc(Cn2c(SCc3ccccc3)nc3cccnc32)cc1 | i | · | ? | 23.5% | · | ·
Cc1ccc(CNc2ncnc3onc(-c4ccc(F)cc4)c23)cc1 | i | · | ? | 26.2% | · | ·
CCOC(=O)c1ccc(-c2ccc(/C=C(\C#N)C(=O)NCC3CCCO3)o2)cc1 (configuration not stated) | 16.4µM* | 14.4% | i | -34.6% | 5.1% | ?
C/C(=N\NC(=O)C(C)n1nc(C)c([N+](=O)[O-])c1C)c1ccccc1O (configuration not stated) | 2.31µM* | ? | ? | -16.0% | 4.61µM* | -3.3%
O=C(Nc1nnc(-c2ccncc2)s1)NC12CC3CC(CC(C3)C1)C2 | i | · | i | · | · | ·
O=C(O)C1CC=CCC1C(=O)N1CCN(c2nc(-c3ccccc3)c3ccccc3n2)CC1 (configuration not stated) | i | 9.2µM* | i | 14.2% | ? | -0.4%
Cc1ccc(C(=O)c2cc([N+](=O)[O-])ccc2N2CCCCC2)c(C)c1 | 1.64µM* | ? | 0.82µM* | 14.2% | 1.3µM* | 0.0%
COc1cccc(/C=N/Nc2nccnc2Cl)c1O | i | 5.8µM* | ? | 11.4% | 0.259µM* | -12.9%
Cc1cc(NC(=O)COC(=O)CCS(=O)(=O)c2cc(Cl)ccc2Cl)no1 | i | 20.6µM* | i | -3.0% | 2.9% | -9.9%
CCN(CC)CCCNC(=O)c1ccc2nc(CCc3ccccc3)oc2c1 | i | · | i | -10.3% | · | ·
COc1cc(/C=C2\SC(=S)N(CCC(=O)Nc3cccc(O)c3)C2=O)cc(OC)c1OC | i | ? | i | -15.0% | -2.6% | 0.5%
COc1ccc(NC(=O)C2CCCN2C(=O)OCc2ccccc2)cc1 (configuration not stated) | i | 2.5% | i | 8.3% | -5.9% | -5.2%
Cc1csc(SCC(=O)NCc2ccccc2)n1 | i | -28.4% | i | -13.7% | 8.4%[1.84 µM] | -4.4%
COC(=O)c1ccc2c(=O)n(CCN3CCOCC3)c(SCC(=O)Nc3ccc(C)cc3)nc2c1 | i | -2.5% | i | -10.1% | -2.4% | 1.9%
CCC(C)Nc1ccc(NC(C)CC)cc1 (configuration not stated) | ? | 2.59µM* | ? | -45.4% | 29.9% | -1.2%
SMILES | KB-V1 MDR tox | MCF10A rerep | KB-3-1 cytotox | RGS4 inh | SW480 rereplic | TSG101-PTAP inh
Cc1ccc2c(c1)c(=O)c1ccccc1n2CCCC(=O)Nc1cc(Cl)ccc1C | i | · | ? | -18.3% | · | ·
CCOC(=O)c1cc2c(C)n(-c3ccc(OCC)cc3)c(C)c2ccc1=O | 2.59µM* | 25.4% | ? | -8.4% | 3.1% | -3.2%
COc1ccc(C(=O)C2CCCN(Cc3cccn3-c3ccc(Cl)cn3)C2)c(OC)c1 (configuration not stated) | 11.6µM* | 19.3% | ? | -3.3% | 17.2% | -1.8%
O=C(N/N=C/c1ccc(-c2cccc(C(F)(F)F)c2)o1)c1ccccc1O | i | ? | ? | -15.2% | -5.1% | -6.8%
CC1=Nc2cc(C(=O)NCCCOC(C)C)ccc2Sc2ccccc21 | ? | 7.31µM* | ? | -24.8% | ? | -5.6%
CN(C)c1oc(-c2ccccc2Cl)nc1P(=O)(c1ccccc1)c1ccccc1 | 7.31µM* | 18.4µM* | ? | -13.1% | ? | -5.5%
COc1cccc(C(=O)NCC(c2ccc(N(C)C)cc2)N2CCc3ccccc32)c1OC (configuration not stated) | i | · | i | 0.0% | · | ·
Cc1nc(SCC(=O)Nc2ccccc2Cl)c2c(C)c(C)sc2n1 | i | 23.1µM* | ? | 4.6% | 2.0% | -3.6%
O=C(Oc1c(CN2CCOCC2)cc(Cl)c2cccnc12)c1ccc(F)cc1 | 3.26µM* | 3.26µM* | 5.8µM* | ? | ? | 4.0%
COc1cc(OC)c(C=NNC(=S)NC23CC4CC(CC(C4)C2)C3)c(OC)c1 | 5.17µM* | ? | i | -25.7% | ? | -2.0%
Cc1[nH]c2ccccc2c1C(=O)CSC(=S)N(C)C1CCCCC1 | i | 13.0% | i | 0.9% | 15.8% | -8.5%
Nc1c(-c2ccccc2)cnn1-c1cccc([N+](=O)[O-])c1 | 23.1µM* | 6.0% | i | -0.8% | -13.1% | -6.2%
CC(=O)N(O)CCCCCNC(=O)CCC(=O)N(O)CCCCCNC(=O)CCC(=O)N(O)CCCCCN | ? | ? | 20.6µM*! | -8.7% | 2.55µM*! | 0.2%
O=C(Nc1ccc(N2CCN(Cc3ccccc3F)CC2)cc1)c1ccc([N+](=O)[O-])o1 | 14.6µM* | 2.06µM* | ? | -16.6% | ? | -1.7%
COc1ccccc1NC(=O)CN1C(=O)C2(SCC(=O)N2c2ccc(C)c(C)c2)c2ccccc21 (configuration not stated) | ? | · | 18.4µM* | -10.1% | · | ·
CCOC(=O)c1[nH]ncc1CN1CCCC(C(=O)c2cccc(OC(C)C)c2)C1 (configuration not stated) | i | -4.1% | i | 0.0% | -3.3% | -1.3%

Assay outcomes deposited in PubChem by National Center for Advancing Translational Sciences (NCATS).
